# Assay results from ChEMBL document CHEMBL1157539, “Thousands of chemical starting points for antimalarial lead identification” (Nature, 2010).
# What was measured:
# Format in all cases: functional
# Plasmodium falciparum [1] = test: GSK_TCMDC: Inhibition of Plasmodium falciparum 3D7 in whole red blood cells, using parasite LDH activity as an index of growth. Test compounds present at 2uM
# Plasmodium falciparum [2] = test: GSK_TCMDC: Inhibition of Plasmodium falciparum Dd2 in whole red blood cells, using parasite LDH activity as an index of growth. Test compounds present at 2uM
# HepG2 = test: GSK_TCMDC: Percent inhibition of human HepG2 cell line. Test compounds present at 10uM.
Compound,Inhibition (Plasmodium falciparum [1]) [%],Inhibition (Plasmodium falciparum [2]) [%],Inhibition (HepG2) [%]
Cc1cc(OCC2CCN(c3ncc(C(=O)NC4CC4)cc3Cl)CC2)ccc1F,96,96,16
c1ccc2c(CNc3nc(NCC4CCCCC4)nc4[nH]cnc34)cccc2c1,89,44,0
CC(=O)c1c(Cc2ccccc2Cl)c[nH]c1C,95,53,0
COc1ccc(C2C(C(=O)Nc3cc(C)ccc3OC)c3ccccc3C(=O)N2C)cc1 (stereo not drawn),86,3,3
Cc1nc(NC2=NCN(CCCN3CCOCC3)CN2)nc2c(C)cccc12,89,62,17
CN(C)CCNC(=O)c1ccc2c(c1)ncn2-c1cc(OCc2ccccc2C(F)(F)F)c(C(N)=O)s1.CN(C)CCNC(=O)c1ccc2ncn(-c3cc(OCc4ccccc4C(F)(F)F)c(C(N)=O)s3)c2c1,90,8,0
Nc1nccc2ccc(-c3cccnc3)cc12,97,95,9
O=C(Nc1ccc(C(F)(F)F)cc1)c1ccc(S(=O)(=O)NC2CCN(Cc3ccccc3)C2)cc1.O=C(O)C(F)(F)F (stereo not drawn),100,5,42
O=C(Nc1ccc(OC2CCN(Cc3ccc(F)cc3)C2)c(Cl)c1)c1ccccc1.O=C(O)C(F)(F)F (stereo not drawn),91,86,11
Cc1cnccc1/C=C/c1cccc(OCCN2CCc3ccc(S(C)(=O)=O)cc3CC2)c1,93,80,9
Cc1[nH]c(C)c(-c2ccc(C#Cc3ccc(F)cc3F)cc2)c(=O)c1Br,97,98,11
